KB-3-1 tox: qHTS assay for MDR1-selective chemotherapeutics: Primary screen using the parental adenocarcinoma cell KB-3-1. Potency, µM (series often up to 46.1 µM), most hits filed as cytotoxic. KB-3-1 viability, CellTiter-Glo ATP luminescence, 72 h. actives 1.4% (n = 400,000); also: potency is read from the fitted curve at half-maximal effect; % is scaled to controls: 0 for no effect and ±100 for the full control effect; nearly all actives have a fitted effect of over 60% in size
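Luminescent ATP read-out (CellTiter-Glo) measures survival of drug-naive KB-3-1 cells after 72 h compound exposure at 37 °C. Titration series was screened from lowest to highest concentration, with DMSO vehicle plates as background controls.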
MCF10A rereplic: A quantitative high throughput screen for small molecules that induce DNA re-replication in MCF 10a normal breast cells; MCF 10A DNA re-replication, Hoechst nuclear intensity, 48 h; actives 2.9% (n = 350,000); Potency, µM (series often up to 46.1 µM), inactives show at the top dose activity, positive = re-replication, most hits filed as activators; also: potency is read from the fitted curve at half-maximal effect; % of control where 0% means no effect; nearly all actives have a fitted effect of over 50% in size
SW480 rereplic: A quantitative high throughput screen for small molecules that induce DNA re-replication in SW480 colon adenocarcinoma cells; SW480 DNA re-replication, Hoechst DNA content imaging, 48 h; Potency, µM (doses to about 46.1 µM), for inactives: at the top dose re-replication activation, usual class: activators; actives 1.8% (n = 340,000); also: potency is read from the fitted curve at half-maximal effect; % of control where 0% means no effect; nearly all actives have a fitted effect of over 55% in size
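250 cells/well; 23 nL cpd via pin tool; 48 hr, 37 C, 5% CO2; Hoechst 40 min; imager read of total nuclear intensity, ex 405/em 500-530 nm.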
D3 antag: qHTS of D3 Dopamine Receptor Antagonist: qHTS; AID 652054, 2013; actives 2.5% (n = 360,000); D3R cells, DiscoveRx beta-arrestin luminescence, antagonist mode; stronger effect = lower value; max response, negative = inhibition, %; in the data active = max response below about -50%; inconclusive = no clear call, values can overlap the other calls; also: % is scaled to controls: 0 for no effect and ±100 for the full control effect
Target sequence (P35462 whole entry, looked up): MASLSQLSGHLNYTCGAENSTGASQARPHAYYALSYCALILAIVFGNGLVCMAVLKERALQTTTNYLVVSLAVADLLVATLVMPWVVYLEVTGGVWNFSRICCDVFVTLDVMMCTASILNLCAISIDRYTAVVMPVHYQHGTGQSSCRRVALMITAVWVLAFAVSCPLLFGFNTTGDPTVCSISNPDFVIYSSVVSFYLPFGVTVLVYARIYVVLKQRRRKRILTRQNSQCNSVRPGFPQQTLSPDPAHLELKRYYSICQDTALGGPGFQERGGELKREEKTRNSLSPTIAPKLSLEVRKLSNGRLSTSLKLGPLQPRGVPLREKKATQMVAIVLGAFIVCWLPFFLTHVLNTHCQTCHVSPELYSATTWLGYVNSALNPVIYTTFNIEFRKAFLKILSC
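Cells plated overnight at 1500 cells/well, then exposed to library compounds with dopamine controls for 90 minutes at 37 degrees C. DiscoveRx reagent added for 30–60 minutes at room temperature; luminescence read, quantitative HTS format.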
KB-V1 cytotox: qHTS assay for MDR1-selective chemotherapeutics: Primary screen using the drug-selected MDR subline cells KB-V1; KB-V1 MDR cells viability, CellTiter-Glo, 72 h; Potency, µM (highest dose often 46.1 µM), actives largely listed as cytotoxic; actives 3.4% (n = 400,000); also: potency is read from the fitted curve at half-maximal effect; % is scaled to controls: 0 for no effect and ±100 for the full control effect; nearly all actives have a fitted effect of over 60% in size
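Cytotoxicity via CellTiter-Glo luminescence after 72 h compound exposure at 37 degrees C. Cells: drug-selected KB-V1 line, DMEM phenol-red free plus 10% FBS. Compounds tested at multiple concentrations; normalized data fitted to concentration-effect curves.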
DRD3 agonist: qHTS of D3 Dopamine Receptor Agonist: qHTS | D3R DiscoveRx beta-arrestin cells, luminescence, 90 min | AID 652048, 2013 | max activation, % | actives 0.58% (n = 410,000); in the data active = max activation above about 30%; also: 0% is about no effect
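Agonist-mode cell screen: cells plated at 1500/well and incubated overnight at 37 °C, then exposed to library compounds for 90 min at 37 °C. Detection reagent was added for 30–60 min at room temperature, and luminescence was read.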
Starred values were filed as active, the others as inactive; i = inactive; ? = inconclusive; . = no result given; ! = not confirmed by another sample; [ ] = another dose, or the depositor's remark. Most compounds without a hit are left out; they make up all but 8.9% or so of the library. Unless noted, calls follow the shape of the dose curve; as a rule, active = well fitted curve in the direction sought with a large enough effect; inconclusive = small, poorly fitted or top-dose-only effect, or another doubt; inactive = no such curve, though single readings can be large; an effect the other way counts as inactive or inconclusive.

SMILES | KB-3-1 tox | MCF10A rereplic | SW480 rereplic | D3 antag | KB-V1 cytotox | DRD3 agonist
COc1cccc(CN(C)C(=O)C(CCSC)NS(=O)(=O)c2ccc3c(c2)OCCO3)c1OC (configuration not stated) | i | ? | -448.4% | 47.2 | 14.6µM* | -15.0
O=C1C2CCCN2C(=O)N1CCN1CCN(c2ccccc2)CC1 (configuration not stated) | i | 3.3% | -3.0% | -3.3 | ? | -41.8
CCOC(=O)CSC1=NC(=O)/C(=C/c2ccc(Br)cc2)S1 | i | ? | 20.2% | -3.7 | i | -1.2
COc1nc(C#N)nc(N2CCCCC2)n1 | ? | . | . | . | i | .
Cc1ccc2nc(NCCCO)nc(-c3ccccc3)c2c1 | i | ? | ? | 28.2 | ? | 0.5
CC(C)C(=O)N1CCN(c2ccc([N+](=O)[O-])c(NC(C)c3ccccc3)c2)CC1 (configuration not stated) | i | ? | -0.3% | -29.4 | i | -3.1
S=c1[nH]nc(-c2cc3c(s2)-c2ccccc2CC3)o1 | i | ? | 8.2µM* | 29.9 | i | 1.2
O=C(NC12CC3CC(CC(C3)C1)C2)c1ccc(N2CCNCC2)c([N+](=O)[O-])c1 | 18.4µM* | 9.9% | ? | 14.8 | 23.1µM* | -12.2
CC1CS(=O)(=O)CCN1/N=C/c1ccc([N+](=O)[O-])o1 (configuration not stated) | . | . | . | . | . | 5.9
COC(=O)c1c(-c2ccncc2)csc1NC(=O)c1ccoc1C | ? | ? | 0.2% | 26.8 | 6.51µM* | 10.6
COc1cccc(NS(=O)(=O)c2ccc(S(=O)(=O)N3CCCC3)cc2)c1 | i | 6.2% | 2.8% | 3.7 | i | -0.3
Cc1ccc2nc(CSc3nnc(-c4ccco4)n3-c3ccccc3)cc(=O)n2c1 | i | 4.4% | 24.0% | -3.5 | 10.3µM* | -2.0
Cc1[nH]c2ccccc2c1/C=N/Nc1nc(Nc2ccc(F)cc2)nc(N2CCOCC2)n1 | i | 5.1% | 0.5% | -7.4 | i | 2.5
O=C(NCCCNCc1ccccc1)c1ccccn1 | i | 0.4% | 0.8% | -65.8*! | i | -14.7
O=C(Nc1ccccc1C(F)(F)F)c1cc2nc(-c3ccccc3)cc(-c3ccccc3)n2n1 | i | . | . | . | ? | -4.2
COc1cc2c(c(OC)c1OC)-c1ccc(OC)c(=O)cc1C(NC(=O)c1ccccc1)CC2 (configuration not stated) | 0.0092µM* | ? | 0.0206µM* | -10.3 | ? | -3.7
COc1cccc(-n2ccn(CC(=O)c3ccc(F)cc3)c(=O)c2=O)c1 | . | . | . | . | . | 4.4
CCC1(c2ccc(Cl)cc2)NC(=O)N(CC(=O)NC2CCCC(C)C2C)C1=O (configuration not stated) | i | 67.1% | 4.11µM* | 2.9 | i | -2.0
CC(C)[C@@H](C)/C=C/[C@@H](C)[C@H]1CC[C@H]2/C(=C/C=C3\C[C@@H](O)CC[C@@H]3C)CCC[C@]12C | . | . | . | . | . | -7.7
CC1(C)CC(=O)C=C(c2ccc(-c3ccc4[nH]ccc4c3)cc2)C1=O | 8.2µM* | . | . | -3.1 | ? | 8.4
COc1ccc([N+](=O)[O-])cc1NC(=O)C(C)N(C)Cc1cccc(OC)c1OC (configuration not stated) | i | 29.6% | 17.0% | -3.7 | 8.2µM* | -9.5
CC(CNC1CCCCC1)OC(=O)c1ccccc1 (configuration not stated) | i | -31.7% | 0.8% | -99.6* | i | -84.2

Source: PubChem (National Center for Advancing Translational Sciences (NCATS))
